Results published in the antibiotic and cytotoxicity screens of Wong et al. (2023).
Among all 39,000 compounds or so, about 500 (1.3%) were called active. Shown is part of a subset that was picked to be rich in actives.

These molecules were tested on S. aureus RN4220 (assay: growth inhibition call (relative growth <= 0.2)). Conditions: 50 µM.
With C[C@H]1CN([C@@H](C)CO)C(=O)Cc2cc(NS(=O)(=O)c3cn(C)cn3)ccc2O[C@@H]1CN(C)C(=O)Nc1ccc2c(c1)OCO2 the growth inhibition call was “inactive”.
For COc1ccc(NC(=O)Nc2cccc3c2O[C@H](CN(C)S(=O)(=O)c2cn(C)cn2)[C@@H](C)CN([C@H](C)CO)C3=O)cc1, the growth inhibition call was “inactive”.
With COc1ccc(-c2cc3c(c(CCc4ccccc4)n2)[Si](C(C)C)(C(C)C)O[C@H]3c2ccccc2)cn1 the growth inhibition call was “inactive”.
With C[C@H](CO)N1C[C@H](C)[C@@H](CN(C)C(=O)CN(C)C)Oc2cc(C#Cc3ccccc3)ccc2S1(=O)=O the growth inhibition call was “inactive”.
For COc1cccc(CNC(=O)C[C@@H]2C=C[C@@H](NC(=O)C3CCOCC3)[C@H](CO)O2)c1, the growth inhibition call was “inactive”.
CC1(C)[C@@H](OC(=O)CCC(=O)O)CC[C@@]2(C)[C@H]1CC[C@]1(C)[C@H]2C(=O)C=C2[C@@H]3C[C@@](C)(C(=O)O)CC[C@]3(C)CC[C@]21C was tested, and the growth inhibition call was “inactive”.
NCCNC(=O)c1nc(-c2ccc(Br)o2)no1 was tested, and the growth inhibition call was “inactive”.
For O=C(CCCCCCC(=O)Nc1ccccc1)NO, the growth inhibition call was “inactive”.
With C[C@@H]1CN([C@H](C)CO)C(=O)c2cc(NC(=O)Nc3ccc4c(c3)OCO4)ccc2O[C@@H](C)CCCCO[C@H]1CN(C)Cc1ccc(C(=O)O)cc1 the growth inhibition call was “inactive”.
CO[C@H]1C[C@H](O[C@H]2[C@H](C)[C@@H](O[C@H]3O[C@H](C)C[C@H](N(C)C)[C@H]3O)[C@@H](C)C[C@]3(CO3)C(=O)[C@H](C)[C@@H](O)[C@@H](C)[C@@H](C)OC(=O)[C@@H]2C)O[C@@H](C)[C@@H]1O was tested, and the growth inhibition call was “active”.
CCCCCCc1ccc(O)cc1O [listing 1 of 2 here] was tested, and the growth inhibition call was “active”.
For Cc1noc(C)c1NC(=O)Nc1ccc2c(c1)C(=O)N([C@H](C)CO)C[C@@H](C)[C@H](CN(C)C(=O)Nc1cccc3ccccc13)O2, the growth inhibition call was “inactive”.
With C[C@@H]1CN([C@@H](C)CO)C(=O)c2cc(NC(=O)c3ccncc3)ccc2O[C@H]1CN(C)Cc1ccc(C(=O)O)cc1 the growth inhibition call was “inactive”.
CC1(C)[C@@H](OC(=O)CCC(=O)O)CC[C@]2(C)[C@H]3C(=O)C=C4[C@@H]5C[C@@](C)(C(=O)O)CC[C@]5(C)CC[C@@]4(C)[C@]3(C)CC[C@@H]12 was tested, and the growth inhibition call was “inactive”.
With O=C(C[C@@H]1CC[C@@H]2[C@H](COC[C@@H](O)CN2S(=O)(=O)c2ccc(Cl)cc2)O1)NCC1CCCCC1 the growth inhibition call was “inactive”.
COC(=O)C1=CC(CCCO)=C[C@@H](c2cccs2)N(Cc2cccc(OC(F)(F)F)c2)C=C1C(=O)OC was tested, and the growth inhibition call was “active”.
With C[C@@H]1CN([C@@H](C)CO)C(=O)c2cc(NS(=O)(=O)c3cn(C)cn3)ccc2O[C@@H](C)CCCCO[C@@H]1CN(C)Cc1ccc(C(F)(F)F)cc1 the growth inhibition call was “inactive”.
In the case of CCN1CCN(C(=O)NC(C(=O)NC2C(=O)N3C(C(=O)O)=C(CSc4nnnn4C)CSC23)c2ccc(O)cc2)C(=O)C1=O (configuration not stated), the growth inhibition call is reported as “active”.
In the case of CCCCCCc1ccc(O)cc1O [listing 2 of 2 here], the growth inhibition call is reported as “active”.
For O=C(C[C@H]1CC[C@H]2[C@@H](COC[C@@H](O)CN2C(=O)Nc2cccc(Cl)c2)O1)NCc1ccccc1F, the growth inhibition call was “inactive”.
In the case of C[C@@H]1CN([C@@H](C)CO)C(=O)c2cc(NC(=O)CCN3CCOCC3)ccc2O[C@@H]1CN(C)C(=O)Nc1ccccc1, the growth inhibition call is reported as “inactive”.
For C#CC[C@H](c1nc2cc(Cl)ccc2c(=O)n1Nc1ccccc1)N(CCCN)C(=O)c1cccc(Cl)c1F, the growth inhibition call was “active”.
For CC(=O)O[C@H]1C[C@@]2(C)[C@@H](C[C@@H](O)[C@@H]3[C@@]4(C)CC[C@@H](O)[C@@H](C)[C@@H]4CC[C@@]32C)/C1=C(/CCC=C(C)C)C(=O)O, the growth inhibition call was “active”.
For CC[C@@H](C)CCCC(=O)N[C@@H](CCN)C(=O)N[C@H](C(=O)N[C@@H](CCN)C(=O)N[C@H]1CCNC(=O)[C@H]([C@@H](C)O)NC(=O)[C@H](CCN)NC(=O)[C@H](CCN)NC(=O)[C@H](CC(C)C)NC(=O)[C@@H](CC(C)C)NC(=O)[C@H](CCN)NC1=O)[C@@H](C)O, the growth inhibition call was “inactive”.
CN(C)CC#Cc1cncc(C(=O)NN)c1 was tested, and the growth inhibition call was “inactive”.
For CN(C)c1ccc(O)c2c1C[C@H]1C[C@H]3[C@H](N(C)C)C(=O)[C@@H](C(N)=O)C(=O)[C@@]3(O)C(=O)[C@H]1C2=O, the growth inhibition call was “active”.
With C[C@@H]1CCCCO[C@H](CN(C)S(=O)(=O)c2ccccc2)[C@@H](C)CN([C@H](C)CO)C(=O)c2cc(NC(=O)Nc3ccc(F)cc3)ccc2O1 the growth inhibition call was “inactive”.
For O=C(C[C@H]1CC[C@H]2[C@@H](COC[C@@H](O)CN2C(=O)Nc2ccc(Cl)c(Cl)c2)O1)NCc1ccncc1, the growth inhibition call was “inactive”.
In the case of COc1ccc(NC(=O)N(C)C[C@@H]2Oc3ccc(NC(=O)CCN4CCOCC4)cc3C(=O)N([C@H](C)CO)C[C@H]2C)cc1, the growth inhibition call is reported as “inactive”.
With CNC(=O)Cc1ccccc1 the growth inhibition call was “inactive”.
O=C(Nc1cc(Cl)ccc1Cl)c1cc(Cl)ccc1NS(=O)(=O)c1ccc(Cl)c([N+](=O)[O-])c1 was tested, and the growth inhibition call was “active”.
With C=CC[C@@H](CC(=O)NCCO)C(=O)NC[C@H](OC(=O)[C@@H](CC=C)CC(=O)OC(C)(C)C)c1ccccc1 the growth inhibition call was “inactive”.
With Cn1c(=O)c2c(ncn2C[C@@H](O)CNc2ccc(Br)cc2)n(C)c1=O the growth inhibition call was “inactive”.
With CCCNC(=O)N1C[C@]2(CCN(CC2)S(=O)(=O)c2ccccc2)c2c(n(c3cc(ccc23)OC)C)[C@@H]1CO the growth inhibition call was “inactive”.
In the case of COc1cc(O)cc(OC)c1OC, the growth inhibition call is reported as “inactive”.
With CN1C(=O)c2cc(NS(C)(=O)=O)ccc2OC[C@H]2O[C@@H](CC(=O)N3CCOCC3)CC[C@H]21 the growth inhibition call was “inactive”.
In the case of CC(C)CC#Cc1cnc2c(c1)C(=O)N([C@@H](C)CO)C[C@H](C)[C@@H](CN(C)C(=O)CCN1CCCCC1)O2, the growth inhibition call is reported as “inactive”.
With Cc1noc(C)c1NC(=O)N(C)C[C@H]1OCCCC[C@@H](C)Oc2ccc(NC(=O)NC3CCCCC3)cc2C(=O)N([C@H](C)CO)C[C@@H]1C the growth inhibition call was “inactive”.
With COC(=O)c1c(-c2c(Cl)cccc2Cl)noc1-c1cnn(-c2cccc(Cl)c2)c1C(F)(F)F the growth inhibition call was “inactive”.
In the case of C[C@@H]1CCCCO[C@@H](CN(C)C(=O)C2CCCCC2)[C@@H](C)CN([C@H](C)CO)C(=O)c2cc(NC(=O)C3CCCCC3)ccc2O1, the growth inhibition call is reported as “inactive”.
In the case of C[C@@H]1CN([C@@H](C)CO)S(=O)(=O)c2ccc(C#Cc3ccncc3)cc2O[C@H]1CN(C)C(=O)C1CCOCC1, the growth inhibition call is reported as “inactive”.
NC[C@H]1O[C@H](O[C@H]2[C@H](O)[C@@H](O[C@H]3O[C@H](CO)[C@@H](O)[C@H](N)[C@H]3O)[C@H](N)C[C@@H]2N)[C@H](N)C[C@@H]1O was tested, and the growth inhibition call was “active”.
With CNC[C@@H]1OCCCC[C@@H](C)Oc2ccc(NC(=O)Nc3ccc(C(F)(F)F)cc3)cc2C(=O)N([C@@H](C)CO)C[C@@H]1C the growth inhibition call was “inactive”.
With C[C@@H]1CN([C@@H](C)CO)C(=O)c2cccc(NC(=O)Nc3ccccc3)c2O[C@@H]1CN(C)C(=O)Nc1ccc(C(F)(F)F)cc1 the growth inhibition call was “inactive”.
C[C@@H]1CCCCO[C@H](CN(C)C(=O)CCCN(C)C)[C@@H](C)CN([C@H](C)CO)C(=O)c2cc(N(C)C)ccc2O1 was tested, and the growth inhibition call was “inactive”.
C[C@@H]1CCCCO[C@H](CN(C)C)[C@H](C)CN([C@H](C)CO)C(=O)c2cc(NS(=O)(=O)c3cn(C)cn3)ccc2O1 was tested, and the growth inhibition call was “inactive”.
In the case of O=C(C[C@H]1CC[C@H]2[C@@H](COC[C@@H](O)CN2S(=O)(=O)c2ccc(Cl)cc2)O1)NCC1CCCCC1, the growth inhibition call is reported as “inactive”.
